# According to PMC4336329 (PLoS ONE, 2015):
# About 14,000 (4.5%) of roughly 310,000 compounds showed an effect of 50% or more. Effects have a minus sign here. This excerpt belongs to a sample that is enriched for strong results.
# Target: human ether-à-go-go-related gene (hERG) potassium channel (human, UniProt Q12809)
# Experiment: primary screen, population patch clamp on CHO cells stably expressing hERG; higher = less effect of the substance
# 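Note: peak tail current of the secondary pulse compared with the same well before compound.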
# Sequence of human ether-à-go-go-related gene (hERG) potassium channel (Q12809 whole entry, looked up): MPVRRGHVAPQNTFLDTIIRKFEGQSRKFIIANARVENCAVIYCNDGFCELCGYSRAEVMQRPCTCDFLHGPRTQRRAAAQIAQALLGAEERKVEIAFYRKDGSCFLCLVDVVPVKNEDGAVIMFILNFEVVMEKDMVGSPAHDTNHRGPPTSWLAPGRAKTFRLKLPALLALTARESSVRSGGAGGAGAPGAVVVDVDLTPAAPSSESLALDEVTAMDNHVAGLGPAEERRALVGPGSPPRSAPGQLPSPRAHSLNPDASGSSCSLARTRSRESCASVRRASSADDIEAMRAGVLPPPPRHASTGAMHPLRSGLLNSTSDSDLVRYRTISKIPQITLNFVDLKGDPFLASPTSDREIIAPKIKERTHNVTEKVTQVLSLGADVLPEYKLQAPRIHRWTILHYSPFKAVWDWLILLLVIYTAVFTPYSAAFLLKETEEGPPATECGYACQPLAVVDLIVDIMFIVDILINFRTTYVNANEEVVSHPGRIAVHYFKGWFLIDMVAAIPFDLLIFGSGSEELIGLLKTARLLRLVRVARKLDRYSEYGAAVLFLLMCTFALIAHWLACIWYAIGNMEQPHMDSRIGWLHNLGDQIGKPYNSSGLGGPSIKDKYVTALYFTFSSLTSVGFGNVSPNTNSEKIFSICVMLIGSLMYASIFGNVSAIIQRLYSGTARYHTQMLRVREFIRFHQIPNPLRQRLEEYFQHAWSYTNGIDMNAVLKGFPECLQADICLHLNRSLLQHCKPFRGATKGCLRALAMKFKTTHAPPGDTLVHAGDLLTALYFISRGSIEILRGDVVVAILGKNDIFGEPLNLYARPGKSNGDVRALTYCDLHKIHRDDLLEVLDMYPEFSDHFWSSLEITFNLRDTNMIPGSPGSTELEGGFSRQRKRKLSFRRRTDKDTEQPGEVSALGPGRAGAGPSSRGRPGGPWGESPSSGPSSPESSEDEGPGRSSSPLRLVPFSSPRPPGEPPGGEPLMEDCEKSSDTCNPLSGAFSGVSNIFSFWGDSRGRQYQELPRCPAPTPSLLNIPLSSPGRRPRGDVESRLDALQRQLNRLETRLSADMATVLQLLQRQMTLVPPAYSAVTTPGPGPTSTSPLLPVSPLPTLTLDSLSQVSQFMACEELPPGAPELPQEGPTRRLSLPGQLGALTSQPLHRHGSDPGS
row,SMILES,"hERG current change (%, negative = inhibition) at 10uM"
1,Cc1[nH]n(-c2ccccc2)c(=O)c1C=NC1CCCCC1,-10.5%
2,CCCOc1ccc(NC(=O)CC2C(=O)N(CC)C(=S)N2CCNC(C)=O)cc1 (stereo not drawn),-11.5%
3,Cc1nn(Cc2c(F)c(F)c(F)c(F)c2F)c(C)c1NC(=O)c1cccc(COc2ccccc2Cl)c1,-3.4%
4,CC(C)CCCN1C(Nc2ccccc2)=NC[C@@H]1Cc1ccccc1,-62.3%
5,Br.C1=C(c2ccccc2)N2CCN=C2S1,-7.6%
6,O=C1CN(C(=O)c2ccccc2)C(c2ccccc2)c2cc(F)ccc2N1 (stereo not drawn),-75.1%
7,CCN(CC)CC(=O)Nc1c2c(nc3ccccc13)N(C)CC2.O=C(O)C(=O)O,16.5%
8,COC(=O)c1ccccc1S(=O)(=O)N1CCC(C(=O)OCC(=O)c2ccccc2OC)CC1,-16.8%
9,Cc1ccc(OCC(=O)N2CCC(N3CCCCCC3)CC2)cc1,-28.3%
10,COc1ccc(N(CC(=O)N2CCN(Cc3ccccc3)CC2)S(C)(=O)=O)cc1,-3%
11,COc1ccc(CNC(=O)CN(Cc2ccco2)C(=O)CNS(=O)(=O)c2ccc(C)cc2)cc1,-73%
12,CCOC(=O)N1CCN(C(=O)CN(c2cc(Cl)ccc2OC)S(=O)(=O)c2ccccc2)CC1,-19.4%
13,S=C(NCc1cccs1)Nc1ccccc1Cl,9.58%
14,Cc1cc(C)cc(NC(=S)NCc2ccc3c(c2)OCO3)c1,-8.9%
15,COc1ccc(NC(=O)/C(C#N)=C\c2cc(C)n(-c3ccc(Oc4ccc([N+](=O)[O-])cn4)cc3)c2C)cc1,10.8%
16,Cc1cccc(CNC(=O)c2ccc3c(c2)N(C)CCS3)c1,-59.4%
17,COc1cccc(CNCc2cccnc2)c1OCc1ccccc1.Cl,19.3%
18,CCN1CCN(C(C(=O)NC2CCCC2)c2cc3c(cc2[N+](=O)[O-])OCO3)CC1 (stereo not drawn),-1.51%
19,N#Cc1ccc(Oc2nc(Nc3ccc(F)cc3)nc(N3CCCC3)n2)cc1,1.63%
20,Cc1ccc(CNC(=O)C(c2ccccc2)c2ccccc2)cc1,-64%
21,CCOC(=O)N1CCN(c2nc(-c3ccco3)cc(C(F)(F)F)n2)CC1,-3.17%
22,Cc1csc(SC(C)c2nc3scc(-c4ccccc4)c3c(=O)[nH]2)n1 (stereo not drawn),6.61%
23,CN(C)NC1CC(=O)N(c2ccccc2)C1=O (stereo not drawn),15.9%
24,Cc1cc(C(=O)CN2C(=O)NC3(CCCC3)C2=O)c(C)n1-c1ccc2c(c1)OCO2,-28.5%
25,O=C1CCC(=O)N1c1ccc(-c2nc3ccccc3s2)cc1,16%
26,CCOc1ccc(S(=O)(=O)Nc2ccc3c(c2)OCO3)cc1,-14.9%
27,CCCn1c(SCC(=O)Nc2nonc2C)nnc1-c1ccoc1C,-8.43%

row,SMILES,"hERG current change (%, negative = inhibition) at 10uM"
1,O=C(Nc1ccc2c(c1)OCCO2)C1CCC1,7.7%
2,COc1ccc(N2CCN(CC(=O)NC(=O)NCc3ccccc3)CC2)cc1,10.4%
3,Cc1ccc(OCCCN(C)C)c(Br)c1,-20.6%
4,CC1(C)C2CCC(C2)C1(C)NC(=O)CN1CCCC1.Cl (stereo not drawn),-0.213%
5,O=S(=O)(Nc1ccc2c(c1)OCCO2)c1c(F)cccc1F,3.4%
6,O=C(NC1CCN(Cc2ccccc2)C1)c1cc(COc2ccc(F)cc2F)on1 (stereo not drawn),-64.2%
7,Cc1ccc2c(CN3CCOCC3)cc(=O)oc2c1,-27.6%
8,O=C(COC(=O)Cc1cccc(C(F)(F)F)c1)NCC1CCCO1 (stereo not drawn),1.46%
9,CN(CC(=O)NCc1ccc(F)cc1)Cc1ccc(Br)cc1,-35.5%
10,CN(CCC#N)C(=O)COC(=O)c1ccccc1OCc1ccccc1Cl,1.72%
11,CCCc1nnc(SCC(=O)N(CC)CC)n1CC1CCCO1 (stereo not drawn),21.9%
12,COc1cccc(C2CCCN2Cc2nc(-c3cnccn3)no2)c1 (stereo not drawn),7.84%
13,Cc1ccc(C(=O)c2ccc(N3CCN(C)CC3)c([N+](=O)[O-])c2)cc1,-68.8%
14,C=C1CC(C)OC(c2ccccc2OCC(O)CN2CCCCC2)C1 (stereo not drawn),-72.4%
15,CCOc1ccc(S(=O)(=O)/N=C(\N)c2ccccc2)cc1,-7.03%
16,Fc1ccc(-c2nnc(Cc3ccc(Cl)cc3)o2)cc1,-16.7%
17,O=C(CSc1ccc(Cl)cc1)N1CCC(c2nc3ccccc3s2)CC1,-59.7%
18,O=C(NN1C(=O)c2ccccc2NC1c1ccco1)c1ccccc1 (stereo not drawn),-0.469%
19,COc1ccc(OC)c(-n2cnc3cc(C(=O)O)ccc32)c1,3.06%
20,CCCN1Cc2cccc(C(=O)N3CCN(c4ccccc4)CC3)c2C1=O,6.02%
21,CCc1ccc(CN(C)C(=O)CCc2nnc(-c3ccc(-c4ccccc4)cc3)o2)nc1,-65.1%
22,CN1CCCC(OC(=O)COc2ccc(Br)cc2)C1.Cl (stereo not drawn),-12.8%
23,Cc1ccc(-c2cc(C(=O)N/N=C/c3ccc(F)cc3)n[nH]2)o1,4.98%
24,COc1ccc(/C=N/NC(=O)c2cccc(NC(=O)c3ccccc3Cl)c2)cc1OC,-3.89%
25,CCN(CC)S(=O)(=O)c1ccc(N2CCOCC2)c(NC(=O)Cc2cccc3ccccc23)c1,-1.03%
26,CN1CCN(c2ccc([N+](=O)[O-])cc2NC(=O)c2ccco2)CC1,-66.9%
27,CCc1ccccc1N(C(=O)Cn1nnc2ccccc21)C(C(=O)NCCOC)c1ccco1 (stereo not drawn),-7.99%
